{"source": "PubChem BioAssay AID686979", "about": "(National Center for Advancing Translational Sciences (NCATS), 2013)", "note": "Hit rate of the full screen: of about 420,000 compounds, about 50,000 (12%) were called active. Not shown: some 26% with an inconclusive outcome. The sample holds actives, similar compounds and a random draw of the others, so the mix is not that of the screen. A number with no mark means an inactive call. Calls follow the shape of the dose curve; as a rule, active = well fitted inhibition curve with a large enough effect; inconclusive = small, poorly fitted or top-dose-only effect; inactive = flat fitted curve, though single readings scatter. % is scaled to controls: 0 for no effect and ±100 for the full control effect; potency is read from the fitted curve at half-maximal effect.", "data": [{"assay": "qHTS for Inhibitors of human tyrosyl-DNA phosphodiesterase 1 (TDP1): qHTS in cells in presence of CPT; also: nearly all actives have a fitted effect of over 55% in size", "conditions": "chicken DT40 Tdp1-/-;hTDP1 cells + 20 nM CPT, ATP luminescence, 48 h; series mostly up to 46.2 µM; activity change, negative = growth inhibition: at the top concentration", "summary_of_the_method": "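Chicken DT40 Tdp1-/- cells stably complemented with human TDP1 were seeded at 400 cells/well in medium containing 20 nM camptothecin, exposed to pin-transferred compounds, and grown at 37 °C for at least 48 hr. Viability was read as ATP luminescence.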", "values": [{"smiles": "Cc1cc(-c2ccc(S(=O)(=O)N3CCc4ccccc4C3)s2)on1", "activity change, negative = growth inhibition": "-7.71%"}, {"smiles": "Cc1ccc(NC(=O)Nc2nnc(-c3ccncc3)s2)cc1", "Potency": "18.4 µM (active)"}, {"smiles": "COC(=O)/C(=C1\\Oc2ccc(C(C)(C)C)cc2S1)C(F)(F)F", "activity change, negative = growth inhibition": "-18.1%"}, {"smiles": "CC(=O)c1ccc(NC(c2ccc(F)cc2)c2nnc(-c3ccccc3)o2)cc1", "note": "(configuration not stated)", "Potency": "9.2 µM (active)"}, {"smiles": "O=C(O)c1ccccc1-c1ccccc1C(=O)Nc1cccc2ccccc12", "activity change, negative = growth inhibition": "1.67%"}, {"smiles": "Cc1nn(-c2ncccn2)c2c1C(=O)CC(C)(C)C2Br", "note": "(configuration not stated)", "Potency": "20.6 µM (active)"}, {"smiles": "COC(=O)c1sc2ncccc2c1OCc1ccc(Cl)cc1Cl", "activity change, negative = growth inhibition": "-28.6%"}, {"smiles": "CC(=O)Nc1ccc(OCC(=O)NCc2ccc(C)cc2)cc1", "activity change, negative = growth inhibition": "1.79%"}, {"smiles": "Nc1ncnc2c1ncn2[C@@H]1O[C@H](C(=O)NCC(F)(F)F)[C@@H](O)[C@H]1O", "activity change, negative = growth inhibition": "3.52%"}, {"smiles": "CCCCN(C)CCCNC(=O)CN1N=C(c2ccc(OC)cc2)CCC1=O", "activity change, negative = growth inhibition": "-11.1%"}, {"smiles": "COc1ccc(CNC(=O)c2ccc(NS(=O)(=O)c3ccc4[nH]c(=O)[nH]c4c3)cc2)cc1OC", "activity change, negative = growth inhibition": "-1.98%"}, {"smiles": "CC(=O)N1CC(=O)N(CC(=O)Nc2ccc(Br)cc2)C1=S", "activity change, negative = growth inhibition": "-13.4%"}, {"smiles": "O=C(CN1CCOCC1)Nc1cc(Cl)ccc1Cl", "activity change, negative = growth inhibition": "0.338%"}, {"smiles": "Cc1cc(C)n(CCNCc2c(C(=O)N3C[C@@H](C)O[C@@H](C)C3)nc3ccc(Cl)cn23)n1", "activity change, negative = growth inhibition": "7.87%"}, {"smiles": "Cc1cccc(CN2CCC(n3nccc3NC(=O)c3ccccc3C)CC2)n1", "activity change, negative = growth inhibition": "-19.4%"}, {"smiles": "Cn1cccc1C(=O)OCC(=O)NCCc1ccccc1", "activity change, negative = growth inhibition": "6.72%"}, {"smiles": "CN(C)CCNC(=O)Nc1cccc(Cl)c1Cl", "activity change, negative = growth inhibition": "-13.2%"}, {"smiles": "CCn1cc(/C=C2/SC(=S)NC2=O)c(C)n1", "activity change, negative = growth inhibition": "-18%"}, {"smiles": "COc1ccc(CNC(=O)CCN2C(=O)c3ccccc3C2=O)cc1", "activity change, negative = growth inhibition": "-3.64%"}, {"smiles": "CC(C)(C)c1ccc(C(=O)C[n+]2cccc3cc(Cl)ccc32)cc1", "Potency": "5.01 µM (active)"}, {"smiles": "Cc1ccc2[nH]c(=O)c(CC(=O)O)c(-c3ccccc3)c2c1", "activity change, negative = growth inhibition": "-0.318%"}, {"smiles": "CC(Sc1nnc(-c2cccs2)n1C1CC1)C(=O)NCC1CCCO1", "note": "(configuration not stated)", "activity change, negative = growth inhibition": "-10.3%"}, {"smiles": "O=C(O)c1cc(Cl)c(Cl)cc1C(=O)Nc1cccc2ncccc12", "activity change, negative = growth inhibition": "-2.42%"}, {"smiles": "COc1ccc(CCN2C(=O)N(c3cccc(OC)c3)C(=O)C2CC(=O)Nc2ccccc2)cc1", "note": "(configuration not stated)", "Potency": "18.4 µM (active)"}, {"smiles": "Cc1ccc2nc(S(=O)(=O)O)[nH]c2c1", "activity change, negative = growth inhibition": "-1.52%"}, {"smiles": "Cc1ccccc1NC(=O)N1CCCC1C(=O)NCc1ccccc1", "note": "(configuration not stated)", "activity change, negative = growth inhibition": "-11.8%"}, {"smiles": "CC(=O)N1CCN(Cc2cc(=O)oc3cc(C)ccc23)CC1", "activity change, negative = growth inhibition": "0.374%"}, {"smiles": "COc1cc(CN2CCC(C(N)=O)CC2)ccc1OCc1ccccc1", "activity change, negative = growth inhibition": "-6.41%"}, {"smiles": "CCOC(=O)CC(=O)CSc1nc(-c2ccccc2)cc(-c2ccc(Cl)cc2)c1C#N", "activity change, negative = growth inhibition": "-0.328%"}, {"smiles": "Cc1ccc(NC(=O)CCC(=O)c2ccc(Br)cc2)cc1", "activity change, negative = growth inhibition": "1.81%"}, {"smiles": "CCN(CC)c1ccc(C2C(C(N)=O)=C(C)Nc3nc(SCc4ccccc4)nn32)cc1", "note": "(configuration not stated)", "activity change, negative = growth inhibition": "-2.6%"}, {"smiles": "O=C(COc1ccc([N+](=O)[O-])cc1)Nc1cccc(C(=O)Nc2ccccc2C(=O)O)c1", "activity change, negative = growth inhibition": "1.45%"}, {"smiles": "Cc1ccc(Sc2cc(C(=O)c3ccccc3C(=O)O)ccc2[N+](=O)[O-])cc1", "activity change, negative = growth inhibition": "-8.99%"}, {"smiles": "Cc1ccc(C2(C)NC(=O)N(CC(=O)Nc3ccccc3C(=O)N3CCCCC3)C2=O)cc1", "note": "(configuration not stated)", "activity change, negative = growth inhibition": "-13.5%"}, {"smiles": "C/C(N)=C(/C#N)C(=O)COC(=O)CNS(=O)(=O)c1ccc(C)cc1", "activity change, negative = growth inhibition": "7.08%"}, {"smiles": "O=C(OCC(=O)N1CCN(C(=O)c2ccco2)CC1)c1ccc(Cl)c(Cl)c1", "activity change, negative = growth inhibition": "-19.4%"}, {"smiles": "O=S(=O)(c1ccc(OCC(O)CN2CCN(c3ccccc3Cl)CC2)cc1)N1CCOCC1", "note": "(configuration not stated)", "Potency": "14.6 µM (active)"}, {"smiles": "CCOc1ccccc1NC(=O)Cn1ncc2ccc([N+](=O)[O-])cc21", "activity change, negative = growth inhibition": "-25.4%"}, {"smiles": "CN(C)S(=O)(=O)c1cccc(NC(=O)Cc2ccsc2)c1", "activity change, negative = growth inhibition": "-1.21%"}, {"smiles": "CN(C)c1ccc(/C=C/C=C/c2ccnc3ccccc23)cc1", "Potency": "1.78 µM (active)"}, {"smiles": "COc1cc(C)c(C)cc1S(=O)(=O)N1CCCc2ccccc21", "Potency": "16.4 µM (active)"}, {"smiles": "CC(=C/c1ccccc1)/C=N/NC(=O)c1cc(C)oc1C", "activity change, negative = growth inhibition": "-28%"}, {"smiles": "CCCC1OC23CCCCC2C(C#N)(C#N)C1(C#N)C(=N)O3", "note": "(configuration not stated)", "Potency": "5.8 µM (active)"}, {"smiles": "COc1ccccc1C1CN(Cc2ccccc2O)Cc2ccccc2O1", "note": "(configuration not stated)", "activity change, negative = growth inhibition": "-2.83% [at 9.04 µM]"}, {"smiles": "CC(C)n1c(O)c(N=Nc2ccccn2)c2ccccc21", "activity change, negative = growth inhibition": "-9.09%"}, {"smiles": "CCc1cc2c(cc3c(=O)n(CC(=O)NCCc4ccc(OC)c(OC)c4)ncn32)s1", "activity change, negative = growth inhibition": "-23.1%"}, {"smiles": "O=C(CCc1nc2sc3c(c2c(=O)[nH]1)CCCC3)NCC(=O)Nc1ccccc1Br", "activity change, negative = growth inhibition": "13.3%"}, {"smiles": "O=C(Nc1ccc2oc(-c3ccc(O)c(Br)c3)nc2c1)c1cc2ccccc2o1", "activity change, negative = growth inhibition": "-2.63%"}, {"smiles": "Cn1c(CCN2CCN(c3ccccn3)CC2)nc2cc(NS(=O)(=O)c3ccc(F)cc3)ccc21", "Potency": "16.4 µM (active)"}, {"smiles": "Cc1coc(C)c1C(=O)CC1(O)C(=O)N(C)c2ccc(Cl)cc21", "note": "(configuration not stated)", "activity change, negative = growth inhibition": "3.38%"}, {"smiles": "COc1ccc(CCNC(=O)NS(=O)(=O)c2ccc(C)cc2)cc1OC", "activity change, negative = growth inhibition": "1.74%"}, {"smiles": "CC1CC2=C(CC1/C=N/NC(N)=S)C(C)(C)CCC2", "note": "(configuration not stated)", "Potency": "4.11 µM (active)"}]}]}
